Data reported in the supplement of paper PMC9023506.
Structures can show the parent of a compound that is named as a salt.

These compounds were tested on Danio rerio larvae (5 dpf) (assay: excitability to 1-s acoustic pulses, difference vs DMSO (percentage points (treated minus DMSO)); higher = more of the behaviour than the DMSO vehicle control). Conditions: 10 µM; exposure time: 3 h pre-incubation + 3 h imaging.
Experimental: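 5-dpf wild-type zebrafish larvae were imaged in 96-well plates. They were treated with 190 Tocris FDA-approved drugs at 10 µM (1 µl/ml DMSO) for 3 h before and 3 h during imaging at 28.5 °C, 48 larvae per drug. Automated image analysis gave % time moving and optomotor responses. Values are drug group mean minus DMSO vehicle mean (n=844), in percentage points, for 10 behaviours.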

Compound | excitability to 1-s acoustic pulses
Cc1ccsc1C(=CCCN1CCC[C@@H](C(=O)O)C1)c1sccc1C [Tiagabine hydrochloride] | -9.16
CC[C@H]1OC(=O)[C@H](C)[C@@H](O[C@H]2C[C@@](C)(OC)[C@@H](O)[C@H](C)O2)[C@H](C)[C@@H](O[C@@H]2O[C@H](C)C[C@H](N(C)C)[C@H]2O)[C@](C)(O)C[C@@H](C)CN(C)[C@H](C)[C@@H](O)[C@]1(C)O [Azithromycin] | 13
NS(=O)(=O)c1cc(C(=O)O)c(NCc2ccco2)cc1Cl [Furosemide] | 0.211
CC(CCc1ccc(O)cc1)NCCc1ccc(O)c(O)c1 (stereo not given) [Dobutamine hydrochloride] | 5.75
CCCN(CCc1cccs1)[C@H]1CCc2c(O)cccc2C1 [Rotigotine hydrochloride] | 31.3
CN1CC2c3ccccc3Oc3ccc(Cl)cc3C2C1 (stereo not given) [Asenapine maleate] | 15
Cc1ccc(O)c([C@H](CCN(C(C)C)C(C)C)c2ccccc2)c1 [Tolterodine L-tartrate] | 7.2
COc1c(C)c2c(c(O)c1C/C=C(\C)CCC(=O)O)C(=O)OC2 [Mycophenolic acid] | 0.774
COc1cc(N)c(Cl)cc1C(=O)NC1CCN(CCCOc2ccc(F)cc2)CC1OC (stereo not given) [Cisapride] | 16.4
CCOC(=O)C1=C(C)NC(C)=C(C(=O)OC)C1c1cccc(Cl)c1Cl (stereo not given) [Felodipine] | -13.3
CCCc1nc(C(C)(C)O)c(C(=O)O)n1Cc1ccc(-c2ccccc2-c2nnn[nH]2)cc1 [Olmesartan] | -0.185
Cc1ccc(-c2cc(C(F)(F)F)nn2-c2ccc(S(N)(=O)=O)cc2)cc1 [Celecoxib] | 6.46
CN(C)CCc1c[nH]c2ccc(C[C@H]3COC(=O)N3)cc12 [Zolmitriptan] | 3.25
CC1CNc2c(cccc2S(=O)(=O)N[C@@H](CCCNC(=N)N)C(=O)N2CC[C@@H](C)C[C@@H]2C(=O)O)C1 (stereo not given in full) [Argatroban] | 0.477
CN(C)CCC[C@@]1(c2ccc(F)cc2)OCc2cc(C#N)ccc21 [Escitalopram oxalate] | 14.4
CN(CCOc1ccc(CC2SC(=O)NC2=O)cc1)c1ccccn1 (stereo not given) [Rosiglitazone] | 15
Cc1c(-c2ccc(O)cc2)n(Cc2ccc(OCCN3CCCCCC3)cc2)c2ccc(O)cc12 [Bazedoxifene acetate] | 16
CCc1c2c(nc3ccc(OC(=O)N4CCC(N5CCCCC5)CC4)cc13)-c1cc3c(c(=O)n1C2)COC(=O)[C@]3(O)CC | 6.46
CCC(C)(C)C(=O)O[C@H]1C[C@@H](C)C=C2C=C[C@H](C)[C@H](CC[C@@H]3C[C@@H](O)CC(=O)O3)[C@H]21 [Simvastatin] | 8.31
Cn1nnc2c(C(N)=O)ncn2c1=O [Temozolomide] | -2.39

Compound | excitability to 1-s acoustic pulses
OC(c1cc(C(F)(F)F)nc2c(C(F)(F)F)cccc12)C1CCCCN1 (stereo not given) [Mefloquine hydrochloride] | 14
CN1CC(=O)N2[C@H](c3ccc4c(c3)OCO4)c3[nH]c4ccccc4c3C[C@@H]2C1=O [Tadalafil] | 4.84
CN(C)C(=N)NC(=N)N [Metformin hydrochloride] | 4.58
Clc1ccccc1C(c1ccccc1)(c1ccccc1)n1ccnc1 [Clotrimazole] | 14
CCCc1nc2c(C)cc(-c3nc4ccccc4n3C)cc2n1Cc1ccc(-c2ccccc2C(=O)O)cc1 [Telmisartan] | 12.8
CCOC(=O)[C@H](CCc1ccccc1)N[C@@H](C)C(=O)N1[C@H](C(=O)O)C[C@@H]2CCC[C@@H]21 [Ramipril] | 4.17
CC(=O)Oc1ccccc1C(=O)O [Aspirin] | 10.2
Cn1cnc([N+](=O)[O-])c1Sc1ncnc2[nH]cnc12 [Azathioprine] | -0.039
CC(=O)Oc1cc2c(s1)CCN(C(C(=O)C1CC1)c1ccccc1F)C2 (stereo not given) [Prasugrel] | 5.57
CC(C)C(=O)OCC(=O)[C@@]12O[C@H](C3CCCCC3)O[C@@H]1C[C@H]1[C@@H]3CCC4=CC(=O)C=C[C@]4(C)[C@H]3[C@@H](O)C[C@@]12C [Ciclesonide] | 4.96
CCCCNc1cc(C(=O)O)cc(S(N)(=O)=O)c1Oc1ccccc1 [Bumetanide] | 3.02
CC1=Nc2ccc(Cl)cc2S(=O)(=O)N1 [Diazoxide] | 0.689
C=C1[C@H](CO)[C@@H](O)C[C@@H]1n1cnc2c(=O)[nH]c(N)nc21 [Entecavir] | -3.18
Nc1nc(F)nc2c1ncn2[C@@H]1O[C@H](CO)[C@@H](O)[C@@H]1O [Fludarabine] | 3.42
O=C(O)c1cc(/N=N/c2ccc(S(=O)(=O)Nc3ccccn3)cc2)ccc1O [Sulfasalazine] | -0.736
CC(C)OC(=O)C(C)(C)Oc1ccc(C(=O)c2ccc(Cl)cc2)cc1 [Fenofibrate] | 4.84
O=C(NCC1CCCCN1)c1cc(OCC(F)(F)F)ccc1OCC(F)(F)F (stereo not given) [Flecainide acetate] | 5.58
Cc1cc2c(s1)Nc1ccccc1N=C2N1CCN(C)CC1 [Olanzapine] | 3.32
CCCC1O[C@@H]2C[C@H]3[C@@H]4CCC5=CC(=O)C=C[C@]5(C)[C@H]4[C@@H](O)C[C@]3(C)[C@]2(C(=O)CO)O1 (stereo not given in full) [Budesonide] | -1.66
N[C@@H]1[C@H]2CN(c3nc4c(cc3F)c(=O)c(C(=O)O)cn4-c3ccc(F)cc3F)C[C@@H]12 [Trovafloxacin mesylate] | 11.3
